Drawing on PubChem BioAssay AID463173 (ICCB-Longwood Screening Facility, Harvard Medical School, 2010), this text covers survival for 54 compounds.

Screen size: about 52,000 compounds; about 4,300 (8.3%) were called active. The sample holds actives, similar compounds and a random draw of the others, so the mix is not that of the screen. A number with no mark means an inactive call. Rule as the data show it: active = survival mostly below about 52% (no sharp cut-off); inactive = mostly above about 56%.

For this assay, the system named is DeltatarO mutant. The experiment in a line: growth inhibition of S. aureus wild type versus tarO mutant, primary screen, teichoic acid synthesis inhibitors, RN4220, OD600 (AID 463173). Conditions: OD600, 18 h, hits give low values, screened at 18.75 µg/mL (by protocol).
Take `CC(C)c1nnc(N2C(=O)c3oc4ccccc4c(=O)c3C2c2cccc(O)c2)s1` (centres undefined): the survival is 62%. To `CCC(CC)C(=O)Nc1nnc(S(=O)(=O)N2c3ccccc3CC2C)s1` (centres undefined) belongs 61%. Take `Cc1cc(C)nc(NS(=O)(=O)c2ccc(NC(=O)COc3ccc(C(C)(C)C)cc3)cc2)n1`: the survival was 56%. As to `CCc1ccccc1NC(=O)CCc1c(C)nc2cc(-c3ccccc3)nn2c1C`, the survival was 59%. To `COc1ccc2oc(=O)c(C(=O)NCCc3c(C)[nH]c4ccc(C)cc34)cc2c1` belongs 40% (active). Regarding `CCOC(=O)c1ccc(N2C(=O)c3n[nH]c(-c4ccco4)c3C2c2ccc(F)cc2)cc1` (centres undefined), the survival is 22% (active). Take `Cc1ccccc1OCc1ccc(-c2nc(C#N)c(N3CCCCC3)o2)o1`: the survival was 99%.

With `COc1ccc(Oc2c(C(F)(F)F)oc3c(CN4CCCC(C)C4)c(O)ccc3c2=O)cc1` (centres undefined), the survival was 68%. On to `Cc1cccc(NC(=O)c2c(NC(=O)c3ccccc3)sc3c2CCCC3)c1`, for which the survival is 61%. Take `O=C(Nc1cccc(-c2nc3ccccc3o2)c1)c1cc([N+](=O)[O-])ccc1N1CCOCC1`: the survival is 42% (active). As for `Cc1cc(=O)n(CC(=O)Nc2ccc(Cl)c(Cl)c2)c(-n2nc(C)cc2C)n1`, the figure is 117%; as for `Cc1ccc(C(=O)Nc2nnc(S(=O)(=O)N3CCc4ccccc43)s2)cc1`, 26% (active); as for `O=C(NC1CCCC1)C(c1ccncc1)N(CCCN1CCOCC1)C(=O)c1ccc(-c2ccccc2)[nH]1` (centres undefined), 76%. As for `COc1ccc(-n2c(C)nc3c(cnn3-c3ccc(C)c(C)c3)c2=O)cc1Cl`, the figure is 118%; as for `COc1ccc(C(=O)Nc2nc3n(n2)C(c2ccc(F)cc2)C=C(c2ccc(Cl)cc2)N3)cc1` (centres undefined), 54%; as for `O=C(O)CCSc1nnnn1-c1ccccc1`, 73%. Take `Cc1nc2c(C(=O)NCc3ccccc3Cl)cnn2c(C)c1Cc1ccccc1`: the survival was 79%.

On to `O=C(Nc1cc2c(cc1C(=O)c1ccc(Br)cc1)OCCO2)c1ccc(Cl)cc1`, for which the survival is 102%.

As to `NC(=O)CCn1c2ccccc2c2ccccc21`, the survival was 78%.

With `CCn1c(=O)c2cc(C(=O)Nc3cc(OC)c(OC)c(OC)c3)sc2c2ccccc21`, the survival was 41% (active). Take `Cc1c(C(=O)OCCOc2ccccc2)[nH]c2c1C(=O)CC(c1ccc(C(C)(C)C)cc1)C2` (centres undefined): the survival was 70%. In the case of `CC(C)c1ccc(OC(=O)c2cc(-c3ccccc3)on2)cc1`, the survival was 109%. `O=C(O)c1ccc(NC(=O)c2ccc(Cl)c(S(=O)(=O)N3CCCCCC3)c2)cc1`: the survival was 131%. As for `Cc1ccc2ncc3c(-c4ccc(F)cc4)nn(CC(=O)Nc4ccccc4C)c3c2c1`, the figure is 101%; as for `Cc1ccc2nc(N(Cc3cccnc3)C(=O)c3cccs3)sc2c1`, 71%; as for `Cc1ccc(N2CNC(=O)c3c(C)cc(C)nc32)cc1`, 74%. As for `Cn1c(=O)c2c(c3ccccc31)OC(=O)CC2c1ccc(C(F)(F)F)cc1` (centres undefined), the figure is 61%; as for `CC1CCN(C(=O)CSc2nc3c([nH]c4ccccc43)c(=O)n2-c2ccccc2)CC1`, 75%; as for `O=C(NCCc1ccc(Cl)cc1)c1ccc2c(c1)N(Cc1c(F)cccc1Cl)C(=O)CS2`, 44% (active).

With `CCOC(=O)c1cc(-c2ccccc2)n(CC(=O)NCc2ccccc2OC)c1C`, the survival is 101%. For `CCOc1ccc(C(=O)Nc2c(C)nc(Nc3ccccc3)nc2Nc2ccccc2)cc1OCC`, the survival was 49% (active). For `Cc1cc2nc(-c3cccc(NC(=O)c4cccc5ccccc45)c3)oc2cc1C`, the survival is 57%. With `COc1ccccc1N1CCN(C(=O)c2cc3c(=O)n(C)c4ccccc4c3s2)CC1`, the survival was 73%.

Consider `CC(C)(C)OC(=O)N1CCC(c2c(C(=O)NC3CCN(Cc4ccccc4)CC3)cnn2-c2ccc(F)cc2F)CC1`, for which the survival is -2% (active). For `COc1cc(OC)c(NC(=O)CCc2nc(C3=CCN(Cc4cccc(Cl)c4)CC3)no2)cc1Cl`, the survival is 75%. As for `Cc1ccc(NS(=O)(=O)c2ccc3c(c2)NC(=O)CCS3)c(Br)c1`, the figure is -1% (active); as for `O=C(c1cc(-c2ccccc2)on1)N1CCCCC1`, 95%; as for `Cc1ccc(Cl)cc1N1CCN(C(=O)c2nn(C)c3c2CS(=O)(=O)c2ccccc2-3)CC1`, 58% (active). Consider `CCS(=O)(=O)c1ncc(Cl)c(C(=O)Nc2c(C(=O)Nc3cccc(C)c3)oc3ccccc23)n1`, for which the survival was 67%. Turning to `Cc1cc(C)c2c(-n3cccc3)c(C(=O)NCCc3ccccc3)sc2n1`, the survival was 90%. For the compound `Cc1ccc(-c2noc(CNC(=O)c3ccc(C)c(Cl)c3)n2)cc1`, the survival is 49%. Take `CCOC(=O)c1cnc2ccc(C)cc2c1Nc1ccc(OCc2ccccc2Cl)cc1`: the survival is 2% (active). As for `Cc1oc2ccc(O)c(CN3CCCC3)c2c1C(=O)Nc1cccc(Cl)c1C`, the figure is 71%; as for `Cc1ccc(NC(=O)CSc2cn(CC(=O)N3CCCC3)c3ccccc23)cc1Cl`, 84%; as for `Cc1ccc(C)c(N2CCN(C(c3ccccc3)c3nnc(-c4ccccc4F)o3)CC2)c1` (centres undefined), 61%. As for `COc1ccc2nc(SCC(O)c3cccc(Br)c3)[nH]c2c1` (centres undefined), the figure is 76%; as for `CCOC(=O)c1ccc(N2C(=O)c3n[nH]c(-c4cccs4)c3C2c2cccc(F)c2)cc1` (centres undefined), 105%. For `O=C(NCCC1=CCCCC1)c1ccc2c(c1)N(Cc1ccccc1)C(=O)c1ccccc1S2=O` (centres undefined), the survival is 70%. To `CN1C(=O)Cc2cc(S(=O)(=O)N3CCN(c4ccccc4F)CC3)ccc21` belongs 107%; to `O=C(CN(c1ccc2c(c1)OCCO2)S(=O)(=O)c1ccccc1)NCc1ccco1`, 85%.

Consider `CCC(=O)N1CCc2cc(S(=O)(=O)NC(Cc3ccccc3)C(=O)Nc3ccccc3C)ccc21` (centres undefined), for which the survival is 118%.

As to `Cc1ccc(-c2c(CN3CCN(c4cc(C)ccc4C)CC3)csc2C)cc1`, the survival was 126%. Regarding `COc1cccc(CNC(=O)c2cc3c(=O)n(Cc4cccnc4)ccc3nc2C)c1`, the survival was 144%. To `CC1CCN(C(=O)Cn2cc(SCC(=O)Nc3ccccc3)c3ccccc32)CC1` belongs 67%.
